Assay results: PubChem BioAssay (EPA / NIEHS)
The source holds several records for some structures; these can differ, active in one and inactive in another. The source made the active and inactive calls. Rule for the calls: active = hit-call score of the fitted dose curve at least 0.9, where 1 is the maximum; inactive = score below 0.9.

Tests used:
[1] = read-out: Monokine induced gamma interferon (MIG), CXCL9 (gene 4283); test: BSK_SAg_MIG: BioMAP Diversity Plus: SAg Assay for Monokine induced gamma interferon (MIG) Biomarker Activity (AID 2283092); details: primary human HUVEC with PBMC; actives raise or lower the signal
Outline: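 Endothelial cells and PBMC were co-cultured, exposed to test chemicals, and sampled 24 h later. MIG was measured by ELISA, and responses were fitted in both directions relative to DMSO.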

[2] = BSK_SAg_PBMCCytotoxicity: PBMC Cytotoxicity Assessment in the BioMAP Diversity Plus: SAg Assay (AID 2283093); details: primary human HUVEC with PBMC;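 note: PBMC viability measured as Alamar Blue reduction fluorescence at 546/580 nm; fitted both ways against DMSO so a hit may be loss or gain of signal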;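 for AC50: PBMC superantigen activated with SEB plus TSST-1 one hour after compound addition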
Outline: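 Alamar Blue reduction (6 h, ex/em 546/580 nm) read after 90 h culture of PBMC pre-dosed 1 h then stimulated with SEB plus TSST-1, 20 ng/mL each. Gain or loss of signal fitted relative to DMSO.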

[3] = read-out: Interleukin-8 (IL8), CXCL8 (gene 3576); test: BSK_SAg_IL8: BioMAP Diversity Plus: SAg Assay for Interleukin-8 (IL8) Biomarker Activity (AID 2283094); details: primary human HUVEC with PBMC; actives raise or lower the signal
Outline: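 Chemicals were dosed onto a human endothelial–PBMC co-culture, and IL-8 was quantified by ELISA after 24 h. Both increases and decreases were fitted relative to DMSO.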

[4] = BSK_SAg_SRB: Viability Assessment in the BioMAP Diversity Plus: SAg Assay (AID 2283096); details: primary human HUVEC with PBMC;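 note: cells read one day after compound addition; hits may be either gain or loss of signal compared with DMSO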
Outline: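 SRB absorbance at 560 nm served as the viability read-out. Cells (HUVEC plus peripheral blood mononuclear cells) were TCA-fixed and stained 24 h post-dosing; activity fitted in both directions against DMSO controls.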

[5] = BSK_SAg_Proliferation: Cell Proliferation Assessment in the BioMAP Diversity Plus: SAg Assay (AID 2283095); details: primary human HUVEC with PBMC;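 note: relative cell number as total protein by SRB absorbance in sub-confluent culture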
Outline: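 Absorbance of sulforhodamine B at 560 nm reports total protein in a human vascular endothelial/PBMC co-culture after 96 h chemical exposure. Gain or loss of signal is fitted in both directions against DMSO.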

For `c1ccc2c(c1)c1cccc3ccc4cccc2c4c31`, the outcome [1] was “inactive”, the outcome [2] was “inactive” and the outcome [3] was “inactive”. For the same molecule, the outcome [4] was “inactive”.
For `CC(C)(COC(=O)c1ccccc1)COC(=O)c1ccccc1`, the outcome [1] was “inactive”, the outcome [2] was “inactive” and the outcome [3] was “inactive”. The AC50 [5] was 20 µM (active) and the outcome [4] was “inactive”.
For `O=C(O)c1ccc([N+](=O)[O-])cc1`, the outcome [1] was “inactive”, the outcome [2] was “inactive” and the outcome [3] was “inactive”. For the same molecule, the outcome [5] was “inactive” and the outcome [4] was “inactive”.
For `BrC1CCC(Br)C(Br)CCC(Br)C(Br)CCC1Br` (stereo unspecified), the outcome [1] was “inactive”, the AC50 [2] was 2.03 µM (active) and the outcome [3] was “inactive”. The AC50 [4] was 4.67 µM (active).
In the case of `Nc1cc([N+](=O)[O-])ccc1Cl`, the outcome [1] is reported as “inactive”, the outcome [2] is reported as “inactive” and the outcome [3] is reported as “inactive”. For the same molecule, the outcome [4] was “inactive”.
With `Cc1cc(C2(c3cc(C)c(O)cc3C)OS(=O)(=O)c3ccccc32)c(C)cc1O` the outcome [1] was “inactive”, the AC50 [2] was 27.3 µM (active) and the outcome [2] was “inactive”. The outcome [3] was “inactive” and the outcome [4] was “inactive”.
For `CCCCC(CC)COCCC#N` (stereo unspecified), the outcome [1] was “inactive”, the outcome [2] was “inactive” and the AC50 [3] was 0.0801 µM (active). For the same molecule, the outcome [5] was “inactive” and the outcome [4] was “inactive”.
With `OC1OC[C@@H](O)[C@H](O)[C@H]1O` (stereo partly specified) the outcome [1] was “inactive”, the outcome [2] was “inactive” and the outcome [3] was “inactive”. The outcome [4] was “inactive”.
With `CC1COc2ccccc2N1C(=O)C(Cl)Cl` (stereo unspecified) the outcome [1] was “inactive”, the outcome [2] was “inactive” and the outcome [3] was “inactive”. For the same molecule, the AC50 [4] was 10.3 µM (active).
For `O=C=NC1CCC(CC2CCC(N=C=O)CC2)CC1` (stereo unspecified), the outcome [1] was “inactive”, the AC50 [2] was 13.3 µM (active) and the outcome [3] was “inactive”. For the same molecule, the outcome [4] was “inactive”.
For `CN(CCOc1ccc(CC2SC(=O)NC2=O)cc1)c1ccccn1` (stereo unspecified), the outcome [1] was “inactive”, the outcome [2] was “inactive” and the AC50 [3] was 20 µM (active). For the same molecule, the outcome [4] was “inactive”.
With `C#C[C@]1(O)CC[C@H]2[C@@H]3CCC4=Cc5oncc5C[C@]4(C)[C@H]3CC[C@@]21C` the outcome [1] was “inactive”, the outcome [2] was “inactive” and the outcome [3] was “inactive”. For the same molecule, the outcome [4] was “inactive”.
With `CC(=O)/C=C/C1=C(C)CCCC1(C)C` the outcome [1] was “inactive”, the outcome [2] was “inactive” and the outcome [3] was “inactive”. The outcome [4] was “inactive”.
